Inconclusive results are not listed. Unmarked numbers belong to inactive results. Active and inactive are the calls of the source. Calls come from the whole dose curve; as a rule, active = well fitted curve in the direction sought with a large enough effect in the repeat runs; inconclusive = weak or mixed curves; inactive = no such curve, though single readings can be large; an effect the other way counts as inactive or inconclusive.
System: not listed separately
Experiment: qHTS assay to identify small molecule antagonists of the retinoic acid receptor (RAR) signaling pathway (AID 1159552; note: nearly all actives have a fitted effect of over 50% in size; note: potency is the fitted concentration of half-maximal effect)
Details: C3RL4 RARE luciferase reporter, retinol-stimulated, 6 h; series mostly up to 92.4 µM; activity, negative = inhibition: at the top concentration
How it was run: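 Cells of the C3RL4 line were seeded, incubated overnight, then dosed with compounds in DMSO followed immediately by retinol (1 uM final). Six hours later luciferase detection reagent went in; signal was measured after 30 min at RT.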
% is set by controls: 0 for no effect and ±100 for the full control effect.

Row | Structure (SMILES) | activity, negative = inhibition | Potency
1 | S=C=Nc1cccc2ccccc12 | 1.53% | –
2 | CN(C)CCc1c[nH]c2ccc(O)cc12 | 46.1% | –
3 | COc1cccc(C(=O)CCN[C@@H](C)[C@H](O)c2ccccc2)c1 | – | 26.6 µM (active)
4 | c1cc[c]([Sb]([c]2ccccc2)[c]2ccccc2)cc1 | – | 61.1 µM (active)

System: not listed separately
Experiment: qHTS assay to identify small molecule agonists of the retinoic acid receptor (RAR) signaling pathway (AID 1159553)
Details: C3RL4 RARE luciferase reporter, agonist, 6 h; series mostly up to 73.3 µM; activation: at the top concentration
How it was run: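 Cell line C3RL4, RARE luciferase reporter. Treatment: compounds in DMSO, 6 hr, 37 C, 5% CO2, after overnight plating. Detection: luminescence, 30 min RT after reagent.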

Row | Structure (SMILES) | activation
5 | Oc1c(Br)c(Br)c(Br)c(Br)c1Br | -5.08% [at 94.8 µM]
6 | CC(C)Oc1cccc(NC(=O)c2ccccc2C(F)(F)F)c1 | -1.04%
7 | CCCOCC(=Nc1ccc(Cl)cc1C(F)(F)F)n1ccnc1 | -22.2%
8 | C[C@@H]1O[C@@H](O[C@@H]2C=C3CC[C@@H]4[C@H](CC[C@]5(C)[C@@H](c6ccc(=O)oc6)CC[C@]45O)[C@@]3(C)CC2)[C@H](O)[C@H](O)[C@H]1O | -17.8%
9 | CCCCCCCCCCCCCCC(Br)C(=O)O (configuration not stated) | -2.58%
10 | COc1cccc(C(=O)CCN[C@@H](C)[C@H](O)c2ccccc2)c1 | -3.61%
11 | CC(C)(O)c1cnn2c(-c3ccc(F)c(-c4c(F)cccc4C#N)c3)cnc2n1 | -9.1%

System: not listed separately
Experiment: qHTS assay to identify small molecule antagonists of the estrogen related receptor (ERR) signaling pathway - cell viability counter screen (AID 1224818);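 note: viability measured after 17.5 h of compound exposure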
Details: ERR reporter cell line viability counter screen; series mostly up to 92.2 µM; viability change, negative = cytotoxic: at the top concentration
How it was run: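 Here, ERR cells are plated at 2,000 cells per well, allowed 6 h to attach, and treated with compounds in DMSO for 17.5 h at 37 C. CellTiter-Fluor is then added and fluorescence read after 30 min.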

Row | Structure (SMILES) | viability change, negative = cytotoxic
12 | Nc1ccc(Sc2ccc(N)cc2)cc1 | -9.71%
13 | ClC1=C(Cl)[C@]2(Cl)[C@@H]3[C@@H]4C[C@@H]([C@H]5O[C@@H]45)[C@@H]3[C@@]1(Cl)C2(Cl)Cl | -12.4%
14 | CC(C)Oc1cccc(NC(=O)c2ccccc2C(F)(F)F)c1 | -9.84%

System: not listed separately
Experiment: qHTS assay to identify small molecule agonists of the estrogen related receptor (ERR) signaling pathway (AID 1224820)
Details: ERR reporter cell line, luciferase agonist mode; series mostly up to 92.2 µM; activation: at the top concentration
How it was run: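 ERR reporter cells (NTP line) plated 2,000/well, incubated 6 h at 37 C/5% CO2, then pinned with compounds in DMSO and held 18 h at 37 C. One-Glo added; luminescence read after 30 min at room temperature.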

Row | Structure (SMILES) | activation
15 | Nc1ccc(Sc2ccc(N)cc2)cc1 | -34.4%
16 | ClC1=C(Cl)[C@]2(Cl)[C@@H]3[C@@H]4C[C@@H]([C@H]5O[C@@H]45)[C@@H]3[C@@]1(Cl)C2(Cl)Cl | -48.9%
17 | CC(C)Oc1cccc(NC(=O)c2ccccc2C(F)(F)F)c1 | -39.3%

System: not listed separately
Experiment: qHTS assay to identify small molecule antagonists of the estrogen related receptor signaling pathway with the pleiotropic PPARgamma coactivator (PGC) cell viability counter screen (AID 1224822; note: potency is the fitted concentration of half-maximal effect;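 note: viability read after 17.5 h compound exposure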)
Details: ERR/PGC reporter cell line viability counter screen; series mostly up to 92.2 µM; viability change, negative = cytotoxic: at the top concentration
How it was run: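 qHTS format, DMSO compound stocks pin-transferred onto PGC/ERR cells 6 h after plating; 17.5 h exposure at 37 C, then CellTiter-Fluor fluorescence.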

Row | Structure (SMILES) | Potency | viability change, negative = cytotoxic
18 | CCCCCCCCc1ccc(O)cc1 | 52.4 µM (active) | –
19 | Nc1ccc(Sc2ccc(N)cc2)cc1 | – | -5.28%
20 | ClC1=C(Cl)[C@]2(Cl)[C@@H]3[C@@H]4C[C@@H]([C@H]5O[C@@H]45)[C@@H]3[C@@]1(Cl)C2(Cl)Cl | – | -20.5%
21 | CC(C)Oc1cccc(NC(=O)c2ccccc2C(F)(F)F)c1 | – | -1.8%
22 | c1ccc2c(c1)OCC(C1=NCCN1)O2 (configuration not stated) | – | -9.43% [at 46.1 µM]

System: not listed separately
Experiment: qHTS assay to identify small molecule agonists of the estrogen related receptor signaling pathway with the pleiotropic PPARgamma coactivator (PGC) (AID 1224823)
Details: ERR/PGC reporter cell line, luciferase agonist mode; series mostly up to 92.2 µM; activation: at the top concentration
How it was run: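 PGC/ERR reporter cells were seeded, rested 6 h at 37 C/5% CO2, then exposed to compounds in DMSO by pin transfer for 18 h at 37 C. Luciferase activity was read as luminescence after One-Glo reagent and 30 min at room temperature.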

Row | Structure (SMILES) | activation
23 | Nc1ccc(Sc2ccc(N)cc2)cc1 | -2.94%
24 | ClC1=C(Cl)[C@]2(Cl)[C@@H]3[C@@H]4C[C@@H]([C@H]5O[C@@H]45)[C@@H]3[C@@]1(Cl)C2(Cl)Cl | -10.2%
25 | CC(C)Oc1cccc(NC(=O)c2ccccc2C(F)(F)F)c1 | -7.55%

System: not listed separately
Experiment: qHTS assay to identify small molecule antagonists of the estrogen related receptor (ERR) signaling pathway from Tox21 library - cell viability counter screen (AID 1224834); note: nearly all actives have a fitted effect of over 30% in size; note: potency is the fitted concentration of half-maximal effect
Details: ERR reporter cells viability, CellTiter-Fluor, 17.5 h; series mostly up to 92.4 µM; viability change, negative = cytotoxic: at the top concentration
How it was run: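 Viability readout (CellTiter-Fluor fluorescence, 30 min at 37 C) multiplexed with the ERR assay; cells treated 17.5 h at 37 C with compounds delivered in DMSO.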

Row | Structure (SMILES) | Potency | viability change, negative = cytotoxic
26 | CCCCCCCCc1ccc(O)cc1 | 61.5 µM (active) | –
27 | CC1(c2ccc(Oc3ccccc3)cc2)OC(=O)N(Nc2ccccc2)C1=O (configuration not stated) | 27.5 µM (active) | –
28 | CC(C)(C)C(O)/C(=C\c1ccc(Cl)cc1Cl)n1cncn1 (configuration not stated) | 65.9 µM (active) | –
29 | CC(=O)[O-].[Tl+] | 61.5 µM (active) | –
30 | O=CC(Br)(Br)Br | 24.3 µM (active) | –
31 | O=C(CCl)C(Cl)Cl | 27.6 µM (active) | –
32 | CC(C)(C)c1cc([N+](=O)[O-])cc(C(C)(C)C)c1O | 13.7 µM (active) | –
33 | CCC(C)c1cc([N+](=O)[O-])cc([N+](=O)[O-])c1OC(=O)C=C(C)C (configuration not stated) | 27.3 µM (active) | –
34 | ClC1=C(Cl)[C@]2(Cl)[C@@H]3[C@@H]4C[C@@H]([C@H]5O[C@@H]45)[C@@H]3[C@@]1(Cl)C2(Cl)Cl | 54.5 µM (active) | –
35 | N#Cc1ccc(O)cc1 | – | 3.65%
36 | CC(C)OC(=S)S | – | -8.12%
37 | Clc1ccc(CO/N=C(\Cn2ccnc2)c2ccc(Cl)cc2Cl)c(Cl)c1 | 26.6 µM (active) | –
38 | CCCOCC(=Nc1ccc(Cl)cc1C(F)(F)F)n1ccnc1 | 54.4 µM (active) | –
39 | C[C@@H]1O[C@@H](O[C@@H]2C=C3CC[C@@H]4[C@H](CC[C@]5(C)[C@@H](c6ccc(=O)oc6)CC[C@]45O)[C@@]3(C)CC2)[C@H](O)[C@H](O)[C@H]1O | 0.0298 µM (active) | –
40 | CCCCCCCCCCCCCCC(Br)C(=O)O (configuration not stated) | – | -7.53%
41 | Fc1ccc(Oc2ccnc3cc(Cl)cc(Cl)c23)cc1 | – | -13.1%
42 | CNC(C)Cc1ccc2c(c1)OCO2 (configuration not stated) | – | 3.21%
43 | S=C=Nc1cccc2ccccc12 | 67.9 µM (active) | –
44 | CN(C)CCc1c[nH]c2cccc(O)c12 | – | 0.383%
45 | CN(C)CCc1c[nH]c2ccc(O)cc12 | – | -0.154%
46 | COc1cccc(C(=O)CCN[C@@H](C)[C@H](O)c2ccccc2)c1 | – | -2.45% [at 42.5 µM]
47 | c1ccc2c(c1)OCC(C1=NCCN1)O2 (configuration not stated) | 21.1 µM (active) | –
48 | c1cc[c]([Sb]([c]2ccccc2)[c]2ccccc2)cc1 | – | -0.614%
49 | COc1ccc(N)cc1N | 31.6 µM (active) | –
50 | CC(C)CCCCCCCOP(=O)(Oc1ccccc1)Oc1ccccc1 | – | -1.39%
51 | C[C@]12CC[C@H](O)C[C@H]1CC[C@@H]1[C@@H]2C[C@@H](O)[C@]2(C)[C@@H](C3=CC(=O)OC3)CC[C@]12O | 0.77 µM (active) | –

Target: Luciferin 4-monooxygenase (Photinus pyralis) (UniProt P08659)
Sequence (P08659 whole entry, looked up): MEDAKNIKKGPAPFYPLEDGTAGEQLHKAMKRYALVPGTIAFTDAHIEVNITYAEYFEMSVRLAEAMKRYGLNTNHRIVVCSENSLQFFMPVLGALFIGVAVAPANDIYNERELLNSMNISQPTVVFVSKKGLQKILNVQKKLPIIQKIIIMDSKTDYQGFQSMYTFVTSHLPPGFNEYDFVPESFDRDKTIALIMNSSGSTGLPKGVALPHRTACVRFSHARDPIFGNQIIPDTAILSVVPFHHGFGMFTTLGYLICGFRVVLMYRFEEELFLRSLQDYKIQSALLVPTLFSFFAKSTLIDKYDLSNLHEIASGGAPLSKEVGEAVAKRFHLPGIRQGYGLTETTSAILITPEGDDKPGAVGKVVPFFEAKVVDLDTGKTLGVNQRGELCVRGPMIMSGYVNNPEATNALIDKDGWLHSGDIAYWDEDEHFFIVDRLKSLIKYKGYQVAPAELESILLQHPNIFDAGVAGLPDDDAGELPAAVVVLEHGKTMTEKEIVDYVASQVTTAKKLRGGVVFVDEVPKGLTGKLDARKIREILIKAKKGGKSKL
Experiment: qHTS assay to identify small molecule inhibitors of firefly luciferase (AID 1224835); note: nearly all actives have a fitted effect of over 25% in size; note: potency is the fitted concentration of half-maximal effect
Details: purified P. pyralis luciferase, luminescence inhibition; series mostly up to 115 µM; activity change, negative = inhibition: at the top concentration
How it was run: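 Inhibition of purified Photinus luciferase is measured by luminescence. Substrate levels (D-luciferin, ATP) sit at their KM values. Each compound is tested in a concentration series.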

Row | Structure (SMILES) | activity change, negative = inhibition | Potency
52 | CC1(c2ccc(Oc3ccccc3)cc2)OC(=O)N(Nc2ccccc2)C1=O (configuration not stated) | -3.46% | –
53 | CC(C)(C)C(O)/C(=C\c1ccc(Cl)cc1Cl)n1cncn1 (configuration not stated) | -3.94% | –
54 | CC(=O)O[C@H]1CC[C@@]2(C)C(=CC[C@@H]3[C@@H]2CC[C@]2(C)C(=O)CC[C@@H]32)C1 | 6.07% | –
55 | O=CC(Br)(Br)Br | – | 17.8 µM (active)
56 | O=C(CCl)C(Cl)Cl | 3.28% | –
57 | CC(C)(C)c1cc([N+](=O)[O-])cc(C(C)(C)C)c1O | -1.51% | –
58 | CCC(C)c1cc([N+](=O)[O-])cc([N+](=O)[O-])c1OC(=O)C=C(C)C (configuration not stated) | 0.0105% | –
59 | ClC1=C(Cl)[C@]2(Cl)[C@@H]3[C@@H]4C[C@@H]([C@H]5O[C@@H]45)[C@@H]3[C@@]1(Cl)C2(Cl)Cl | 1.33% | –
60 | CC(C)N1C(=O)N(c2ccccc2)CSC1=NC(C)(C)C | 3.65% | –
61 | N#Cc1ccc(O)cc1 | 0.54% | –
62 | CC(C)OC(=S)S | -12.9% | –
63 | CCCCOCN(C(=O)CCl)c1c(CC)cccc1CC | 0.659% | –
64 | CC(C)Oc1cccc(NC(=O)c2ccccc2C(F)(F)F)c1 | -1.63% | –
65 | Clc1ccc(CO/N=C(\Cn2ccnc2)c2ccc(Cl)cc2Cl)c(Cl)c1 | 0.774% [at 52.9 µM] | –
66 | CCCOCC(=Nc1ccc(Cl)cc1C(F)(F)F)n1ccnc1 | 3.74% | –
67 | C[C@@H]1O[C@@H](O[C@@H]2C=C3CC[C@@H]4[C@H](CC[C@]5(C)[C@@H](c6ccc(=O)oc6)CC[C@]45O)[C@@]3(C)CC2)[C@H](O)[C@H](O)[C@H]1O | -0.868% [at 52.9 µM] | –

Row | Structure (SMILES) | activity change, negative = inhibition | Potency
68 | Fc1ccc(Oc2ccnc3cc(Cl)cc(Cl)c23)cc1 | – | 35.6 µM (active)
69 | CCN(CC)c1c([N+](=O)[O-])cc(C(F)(F)F)c(N)c1[N+](=O)[O-] | 2% | –
70 | CNC(C)Cc1ccc2c(c1)OCO2 (configuration not stated) | -0.115% | –
71 | CC[C@H]1C[C@@H]2C[C@H]3c4[nH]c5ccc(OC)cc5c4CCN(C2)[C@@H]13 | 1.82% | –
72 | S=C=Nc1cccc2ccccc12 | -11.3% | –
73 | CN(C)CCc1c[nH]c2cccc(O)c12 | -0.836% | –
74 | Oc1cc(Cl)c(Cl)c(Cl)c1 | -6.02% | –
75 | CN(C)CCc1c[nH]c2ccc(O)cc12 | -3.91% | –
76 | COc1cccc(C(=O)CCN[C@@H](C)[C@H](O)c2ccccc2)c1 | -2.45% [at 52.9 µM] | –
77 | c1ccc2c(c1)OCC(C1=NCCN1)O2 (configuration not stated) | -5.31% [at 52.9 µM] | –
78 | c1cc[c]([Sb]([c]2ccccc2)[c]2ccccc2)cc1 | 1.63% | –
79 | CC(C)(O)c1cnn2c(-c3ccc(F)c(-c4c(F)cccc4C#N)c3)cnc2n1 | -0.0855% | –
80 | COc1ccc(N)cc1N | – | 41.2 µM (active)
81 | CC(C)CCCCCCCOP(=O)(Oc1ccccc1)Oc1ccccc1 | -2.2% | –
82 | C[C@]12CC[C@H](O)C[C@H]1CC[C@@H]1[C@@H]2C[C@@H](O)[C@]2(C)[C@@H](C3=CC(=O)OC3)CC[C@]12O | -1.27% | –

— PubChem BioAssay (Tox21)
